# Test results reported in ChEMBL document CHEMBL4513216, “Probing the Open Global Health Chemical Diversity Library for Multistage-Active Starting Points for Next-Generation Antimalarials” (ACS Infect Dis, 2020).
# Out of some 69,000 compounds screened, about 8,600 (12%) showed an effect of 50% or more. For the sample, strong results were picked, then their nearest neighbours and some compounds at random.
# Test system: Plasmodium berghei
# Experiment: Screen against P. berghei liver stage (PbLuc), transformed with Luciferase, at 10uM
# Assay type: functional, HepG2
# Details: tested at 10 uM
row,Compound,INHIBITION
1,CCCc1nc(CN(CC)C(=O)c2ccc(S(C)(=O)=O)cc2)no1,19.8%
2,COc1c(CNCC(O)c2ccc(C)cc2)c(C(C)C)nn1C (centres undefined),-6.14%
3,Cc1oc(C(C)C)cc1C(=O)N1C[C@@H]2CC[C@H]1CN(c1ncccn1)C2,-28.7%
4,Cc1cc(-c2nn(C)c(Cl)c2CN2CCN(C)C(C(=O)O)C2)no1 (centres undefined),59.4%
5,N#Cc1cccc(N2CC3(CCN(C(=O)c4ccnnc4)C3)CC2=O)c1 (centres undefined),-13.1%
6,CCCC1c2cccn2CCN1S(=O)(=O)N1CCOCC1 (centres undefined),1.65%
7,Cn1c(N2CC[C@H](O)C2)nc2cc(C(N)=O)ccc21,14.3%
8,Cc1nc(Nc2nnc(C)s2)cc(C2CCCN2C)n1 (centres undefined),21.6%
9,COc1cccc(CN2CCN(Cc3ccc4nonc4c3)CC2=O)c1,24.9%
10,CN1C(=O)CC(c2cnn(C)c2)C12CCN(C(=O)C1CC=CC1)CC2 (centres undefined),-16.5%
11,Cc1noc(CN(C)c2ccccc2)n1,29.8%
12,CNC(=O)C1(C)CN(Cc2cn(C)c3ccc(F)cc23)CCO1 (centres undefined),3.48%
13,COc1ccc(C(=O)NS(=O)(=O)c2cncc(Br)c2)c(OC)c1,29.4%
14,Cc1ccc(N(C)[C@@H]2CC[C@@H]3CN(C(=O)Cc4cccs4)C[C@@H]32)nn1,-3.02%
15,COC[C@@]12CCO[C@@H]1CCN(Cc1ccccc1F)C2,23.5%
16,COCCc1noc(CN2CCOC(Cn3nc(C)cc3C)C2)n1 (centres undefined),14.4%
17,CS(=O)(=O)N1CCC2(CC1)CC(NCc1ccccn1)c1ccccc12 (centres undefined),45.7%
18,COc1cc(N2C[C@@H]3COC[C@]3(COc3ncccc3F)C2)ncn1,73%
19,CS(=O)(=O)NC1CCN(Cc2coc(-c3ccc(Cl)cc3)n2)CC1,79.5%
20,CCn1cc(CN2C[C@@H]3CC[C@H]2CN(C(=O)C2CCC2)C3)cn1,4.15%
21,O=C1CC[C@H]2[C@H](CCN2C(=O)C2CCCO2)N1Cc1ccncc1 (some centres undefined),8.69%
22,COc1ccccc1-c1cc(C(=O)N(C)C)c2cnn(C)c2n1,-8.9%
23,CC(=O)Nc1nc(CN2CCCC2Cn2cccn2)cs1 (centres undefined),13.7%
24,COc1cnc(C2(O)CCN(C(=O)c3scnc3C)CC2)c(OC)n1,36.7%
25,COCc1nn(CC2CC2)c2c1CN(Cc1cncn1C)CC2,-88.6%

row,Compound,INHIBITION
1,CC1CCN(CCCNC(=O)NC(C)c2nncn2C)CC1 (centres undefined),52.3%
2,O=C(NCc1ccco1)c1cc[n+]([O-])cc1,-10.0965%
3,CN1CCN(C(=O)C2CCN(c3cccnn3)CC2)CC1,-9.32%
4,Cc1ncc2c(c1CNC(=O)C1(c3ccc(F)cc3)CC1)CCNC2,61.9%
5,CCN(CC)CCNC(=O)CCc1c(C)nn(-c2ccc(Cl)cc2)c1C,63.9%
6,CC(C)(C)n1ncc(NCC(O)c2ccccc2)c(Cl)c1=O (centres undefined),77.7%
7,COCC1CC2(CCN(Cc3cccc(C#N)c3)CC2)CN1C(C)C (centres undefined),-11.2%
8,CN1CCN(c2ccc(CO)cc2F)CC1,68.4%
9,CCOc1ccc(C2c3c(N)nc(SC)nc3N=C3COC(=O)C32)cc1 (centres undefined),-44.5%
10,Cc1noc(C)c1CN1CC[C@@H](OCC2CC2)[C@@H](Cc2ccccc2)C1,73.4%
11,CSCC(=O)N1CCCN(Cc2cscn2)CC1,7.77%
12,CS(=O)(=O)N1CCN(Cc2csc(-c3ncccn3)n2)CC1,56.8%
13,Cn1ccnc1CN1CCC2(CC1)CCN(Cc1ccoc1)C2,-37.4%
14,CC(c1cc(O)nc(NC2CCCC2)n1)n1ncc2ccccc2c1=O (centres undefined),4.8%
15,CN1CCC(C(=O)NCCC2CN(c3cnn(C)c(=O)c3)CCO2)CC1 (centres undefined),23.6%
16,CC(C)C(=O)NS(=O)(=O)c1ccc2c(c1)N(C)CCC2,39.2%
17,Cc1ccc(OCC(=O)NS(=O)(=O)c2c(C)noc2C)cc1C,6.14%
18,Cc1cnn(C2CCCN(C(=O)Cc3cn4ccsc4n3)C2)c1 (centres undefined),-9%
19,Cc1nn(C)c(C)c1C1CCCN1Cc1nc(N)c2ccccc2n1 (centres undefined),23.4%
20,CC(=O)N1CCO[C@@H]2CN(C(=O)c3cc(C)oc3C)CC[C@@H]2C1,26.2%
21,Cc1cnc(CN2CCCC(c3cc(C)[nH]n3)C2)cn1 (centres undefined),35.9%
22,O=C(NCc1cc[nH]n1)N1CCCC(N2CCCC2)C1 (centres undefined),16.9%
23,Cc1nc(CN(CCS(C)(=O)=O)C(C)C)cs1,53.6%
24,CCCNC(=O)c1ccc(S(=O)(=O)NCC2(COC)CCCC2)cc1,89.7%
25,COc1cccc(-c2ncc(CN3C[C@H]4CC[C@@H](C3)N(C)C4=O)s2)c1,78.9%

row,Compound,INHIBITION
1,COc1ccc(CNCCc2cccc(C(N)=O)c2)cc1C,11.8%
2,Cc1ccc(NC(=O)N2CCCC(N(C)C)C2)c(Br)c1 (centres undefined),15.1%
3,CN(C1CCc2ccccc2C1)S(C)(=O)=O (centres undefined),53.5%
4,CN(C)c1ccc(C2CCN(c3cnccn3)CC2)nc1,1.93%
5,CCN1CC(COC(C)(C)C)Oc2ccncc2S1(=O)=O (centres undefined),13.1%
6,c1cnc(N2CCC(c3csc(Nc4cnccn4)n3)CC2)nc1,76.7%
7,COc1nn(C)c2c1CCCN(C(=O)c1ccc3c(c1)OCO3)C2,20.9%
8,c1cncc(C[C@@H]2CC[C@H](CN3CCCOCC3)O2)c1,-13.1%
9,CCCc1nnc(NC(=O)Cc2c(C)nc(C)[nH]c2=O)s1,16.585%
10,Cc1cccc(N2CCN(C(=O)NC(C)c3nncn3C)CC2)c1C (centres undefined),-48.4%
11,O=C(CCC(F)(F)F)N1CCN(Cc2ccncc2)[C@@H]2CS(=O)(=O)C[C@@H]21,42.1%
12,c1ccc(Cn2ccnc2CN2CCCC2c2noc(C3CC3)n2)cc1 (centres undefined),18.6%
13,CS(=O)(=O)NC[C@]12COC[C@H]1CN(C(=O)C1CCCCC1)C2,13.6%
14,CN(Cc1ccccc1CN1CCCC1)c1ncnc2[nH]ccc12,-42.1%
15,CCOc1ccc(CC(=O)N2CCN(c3nccn3C)CC2)cc1,15%
16,O=C(C1CC1)N1CCN2C[C@H](c3ccccc3)[C@@H](CO)[C@H]2C1,51%
17,Cc1nc(C2CCN(C(=O)c3cnc(N(C)C)nc3)CC2)c2sccn12,-4.82%
18,O=C(c1ccc(-n2cccn2)c(F)c1)N1CCCN2CCCC2C1 (centres undefined),49.1%
19,CCSCCNc1nc2c(s1)c(C)nn2C,25.8%
20,COCC(=O)N1CCCCC1c1nc(C)c2c(n1)N(C1CC1)C(=O)CC2 (centres undefined),36.9%
21,Cc1noc(C)c1CN1CCC2(CC1)NC(=O)CC2c1cnn(C)c1 (centres undefined),12.5%
22,Cn1cc(C(=O)N2CCC(c3ncc[nH]3)CC2)cn1,14%
23,COCCNC(=O)c1cc2c(nc1O)CC(c1cccs1)CC2=O (centres undefined),55.2%
24,CC(C)c1nccn1C1CCCN(C(=O)CN(C)C2CC2)C1 (centres undefined),19.6%
25,Cc1nnc(C(C)N(C)Cc2c(C)nn(-c3ccccc3)c2C)o1 (centres undefined),-10.8%

row,Compound,INHIBITION
1,CN1CCC(Cc2nc(-c3ccnn3C)n(Cc3ccccc3)n2)CC1,64.6%
2,CCOC1CC2(CCN(C(=O)Cc3ccccn3)CC2)C1,31.2%
3,Cc1cc(NC(=O)CNCc2csc(-c3ncccn3)n2)ccc1Cl,18%
4,Cc1ccc(-c2cnnc(N3CCCC3c3nonc3C)n2)o1 (centres undefined),5.67%
5,CSc1cccc(CNC(=O)[C@H]2CNC[C@H](C(=O)N3CCOCC3)C2)c1,35.8%
6,CCCOc1ccc(Cl)cc1NC(=O)NCCC(=O)N(C)C,-5.32%
7,Cc1cc(F)ccc1N1CCCC(Nc2nccn3cnnc23)C1=O (centres undefined),25.4%
8,O=C(c1ccnnc1)N1C[C@@H]2C[C@@H](c3nc(C4CC4)cs3)O[C@@H]2C1,-60.2%
9,CN(Cc1cnn(C)c1)C(=O)Cc1ccc2c(c1)OCCO2,-18.5%
10,CN(Cc1nnc(C2CC2)n1C)S(=O)(=O)c1ccc(F)c(C#N)c1,-6.46%
11,CCOCCN1C[C@H](c2cccc(OC)c2)[C@@H](N)C1,39.9%
12,CN(C)c1nc2c(c(N3CCc4c(c(CO)nn4C)C3)n1)CCNC2,-2.43%
13,Cc1cc(N2CCN(C(=O)Cc3c(C)nc(C)[nH]c3=O)CC2)cc(C)n1,14.9%
14,CCn1nnc2c1C(COC)CN(C(=O)COc1ccccc1)C2 (centres undefined),-12.2%
15,Cc1noc([C@@H]2C[C@H]3OCC[C@H]3N(CC3CCCC3)C2)n1,29.9%
16,COc1ccc(OC)c(NC(=O)c2c(C)cn(C)c2CC(=O)O)c1,29%
17,Cc1csc(CN(C)C(C)C(=O)N2CCc3ccccc3C2)n1 (centres undefined),38%
18,Cc1ccc(F)c(NC(=O)CCC(=O)N(C)Cc2nc(C)c[nH]2)c1,53.9%
19,Cc1ccc(CCC(=O)N2CCn3c(nnc3C(C)C)C2)cc1Cl,8.41%
20,Cn1ccnc1CN1CCCC(CO)(CCc2ccccc2)C1 (centres undefined),16.6%
21,CN1CC(=O)N(c2cccnc2)CC12CCN(C(=O)c1cccnc1)C2 (centres undefined),-13.3%
22,O=C(NCc1ccccc1Cn1cncn1)C1CCC1,11.4%
23,CC(C)c1n[nH]c(C(=O)Nc2ccnn2C(C)C)c1Br,88.5%
24,COc1ccc(C(=O)NCc2cc(N3CCOCC3)ncn2)o1,8.11%
